APOBEC3A inh: blocks human APOBEC3A ssDNA deamination; P31941; recombinant A3A, FAM/TAMRA ssDNA deamination fluorescence; inhibition, % at 20 µM; 330,000 tested, 0.41% active;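 active = at least 40% inhibition at 20 µM here, with at most 30% in a related deaminase screen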
A3G deaminase: inhibitors of human APOBEC3G DNA deaminase | 330,000 tested, 0.28% active | inhibition, % at 20 µM | recombinant A3G, ssDNA deamination FAM/TAMRA fluorescence | Q9HC16;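 active = inhibition of at least 40% at 20 µM, with no more than 30% in the related APOBEC3A deaminase screen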
CendR NRP1 mod: modulators of CendR peptide binding to human neuropilin-1. 360,000 tested, 0.85% active. O14786. FAM-RPARPAR peptide binding to NRP-1, fluorescence polarization. inhibition, % at 25 µM;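 active = inhibition or corrected inhibition above about 18%, plus a signal ratio from 0.5 to 1.5, limit read from the data, passing the limit was not always enough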
ADAM17 inh: inhibitors of human ADAM17. P78536. recombinant ADAM17, EDANS/DABCYL FRET peptide cleavage. inhibition, % at 6.95 µM. 370,000 tested, 0.83% active. AID 720648;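 active = inhibition above the mean of compounds lying between control limits plus 3 SD, set per campaign, cut at about 8.5% in these data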
ADAM10 inh: ADAM10 inhibition, QFRET primary screen. AID 720582. O14672. inhibition, % at 7 µM. 370,000 tested, 0.62% active. recombinant ADAM10, EDANS/DABCYL FRET peptide cleavage, 3 h;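 active = inhibition above a per-campaign cutoff equal to the mean of compounds falling between control-based bounds plus 3 SD, cut at about 20% in these data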
Target sequence (O14672 214-748 limits assumed): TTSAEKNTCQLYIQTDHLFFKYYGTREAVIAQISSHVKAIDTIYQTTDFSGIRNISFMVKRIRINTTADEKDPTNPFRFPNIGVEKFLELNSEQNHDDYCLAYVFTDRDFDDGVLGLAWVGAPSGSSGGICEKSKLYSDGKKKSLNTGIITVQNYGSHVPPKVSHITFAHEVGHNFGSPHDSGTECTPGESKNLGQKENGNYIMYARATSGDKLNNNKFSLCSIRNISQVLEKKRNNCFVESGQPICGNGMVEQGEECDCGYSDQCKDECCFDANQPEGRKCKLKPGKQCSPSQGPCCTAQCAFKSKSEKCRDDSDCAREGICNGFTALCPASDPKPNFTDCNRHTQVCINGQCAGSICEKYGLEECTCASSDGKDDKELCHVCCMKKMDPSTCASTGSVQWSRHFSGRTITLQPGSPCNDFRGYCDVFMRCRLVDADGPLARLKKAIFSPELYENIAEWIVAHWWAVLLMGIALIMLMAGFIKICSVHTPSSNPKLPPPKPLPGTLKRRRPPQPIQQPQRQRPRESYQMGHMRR
A3G conf: APOBEC3G (human) deaminase inhibition, confirmed | shares compounds with A3G deaminase | recombinant A3G ssDNA deaminase, UDG/FAM-TAMRA fluorescence | inhibition, % at 20 µM | 890 tested, 72% active | AID 493152;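 active = inhibition reaching a set limit in any replicate at 20 µM, the limit being 80% of the first screen's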
UDG A3G counter: inhibits E. coli UDG, flagging false APOBEC3G inhibitors | shares compounds with A3G deaminase | UDG counterscreen, FAM/TAMRA oligo fluorescence | inhibition, % at 20 µM | 710 tested, under 10 active;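 active = compounds giving 40% or more inhibition at 20 µM in any one of the three replicates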;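 note: inhibitors lower the FAM signal released by uracil excision and alkaline cleavage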
ADAM10 confirm: confirmation of inhibitors of human ADAM10; shares compounds with ADAM10 inh; ADAM10 QFRET peptide cleavage, EDANS fluorescence; inhibition, % at 6.95 µM; 2,100 tested, 1% active; AID 743208;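 active = inhibition above about 20% chosen separately for each screening run, limit read from the data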
ADAM17 counter: counter-screen for ADAM10 exosite inhibitors: inhibitors of human ADAM17 | shares compounds with ADAM10 inh | 2,100 tested, 0.5% active | ADAM17 QFRET peptide cleavage, EDANS fluorescence | inhibition, % at 6.95 µM | AID 743214;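 active = mean triplicate inhibition above the solvent-only control wells' mean plus 3 SD, cut at about 12% in these data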
ADAM10 counter: counter-screen for ADAM17 exosite inhibitors: inhibitors of human ADAM10 | 2,900 tested, 47% active | inhibition, % at 6.95 µM | shares compounds with ADAM17 inh | recombinant ADAM10, EDANS/DABCYL FRET peptide cleavage, 3 h;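 active = mean inhibition over the triplicate runs exceeds the activity threshold set in the earlier primary screen, cut at about 20% in these data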
ADAM17 confirm: human ADAM17 inhibition, confirmation; inhibition, % at 6.95 µM; recombinant ADAM17, EDANS/DABCYL QFRET peptide cleavage; AID 743257; 2,900 tested, 65% active; shares compounds with ADAM17 inh;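 active = mean inhibition across replicates above the hit cutoff set in the primary screen, cut at about 8.5% in these data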
Of the large screens only hits and unclear results are named; the others gave an inactive call (follow-up assays come after a bar, where shown). Most compounds without a hit are left out; they make up all but 2.4% or so of the library.

COc1ccc(-c2ccc(-c3nnn(CC(C)=O)n3)cc2)cc1	none
CSc1cccc(NC(=O)CCCOc2ccc(Cl)cc2C)c1	ADAM17 inh 19.0, ADAM10 inh 31.1 | ADAM10 confirm inactive | ADAM17 counter inactive | ADAM10 counter 38.0 | ADAM17 confirm 18.6
CCOC(=O)C1=CCN(S(=O)(=O)c2ccc(Br)cc2)C1c1ccc(Br)cc1 (centres undefined)	none (no result: APOBEC3A inh, A3G deaminase, CendR NRP1 mod)
Cc1cccc(/C=N/n2c(-c3ccncc3)n[nH]c2=S)c1	A3G deaminase 78.5, ADAM17 inh 11.1 | A3G conf 99.3 | UDG A3G counter inactive | ADAM10 counter inactive | ADAM17 confirm inactive
C#CCNC(=O)C[C@H]1C[C@@]2(C(=O)OC)C(=C[C@H](C(C)C)O[C@@H]2C2CC2)N(Cc2ccc(Cl)cc2Cl)C1=O	none (no result: APOBEC3A inh, A3G deaminase, CendR NRP1 mod)
CCn1c(C)c(CS(=O)(=O)c2ccccc2)[nH]c1=O	A3G deaminase 49 | A3G conf 87 | UDG A3G counter inactive
C=CC[C@H](CC(=O)N(CCO)Cc1ccccc1)C(=O)N[C@H](COC(=O)[C@@H](CC=C)Cc1ccc(F)cc1)Cc1ccccc1	ADAM17 inh 10.8, ADAM10 inh 20.7 | ADAM10 confirm inactive | ADAM17 counter inactive | ADAM10 counter 24.9 | ADAM17 confirm 15.7
CCn1cc(C(=O)NCC(OC)OC)c(=O)c2cc(S(=O)(=O)N3CCC(C)CC3)ccc21	A3G deaminase 58.6 | A3G conf inactive | UDG A3G counter inactive
Cn1c(=O)c2cc(S(=O)(=O)N3CCN(c4ccc(F)cc4)CC3)ccc2n(C)c1=O	none (no result: APOBEC3A inh, A3G deaminase, CendR NRP1 mod)
C/C=C/C(=O)N1CC2(CC(c3cccc(NC(=O)CC)c3)=NO2)C[C@H]1C(N)=O (some centres undefined)	none
C=CCn1c(-c2cc(OC)cc(OC)c2)n[nH]c1=S	A3G deaminase 43 | A3G conf 82 | UDG A3G counter inactive
CCOC(=O)C1=CCN(S(=O)(=O)c2cccc(Cl)c2)C1c1cccc(Br)c1 (centres undefined)	none (no result: APOBEC3A inh, A3G deaminase, CendR NRP1 mod)
O=S(=O)(c1ccccc1F)n1c(CN2CCOCC2)nc2ccccc21	none (no result: APOBEC3A inh, A3G deaminase, CendR NRP1 mod)
Cn1c(CSCCOc2ccccc2)n[nH]c1=S	A3G deaminase 41 | A3G conf inactive
C=C(C)C(=O)Nc1cccc(C2=NOC3(C2)C[C@H](C(N)=O)N(C(=O)/C=C/C)C3)c1 (some centres undefined)	A3G deaminase 86.3, ADAM17 inh 9.9 | A3G conf 91.3 | UDG A3G counter inactive | ADAM10 counter inactive | ADAM17 confirm inactive
CCOc1ccc(N2C(=O)CC(Sc3n[nH]c(-c4ccccc4)n3)C2=O)cc1 (centres undefined)	A3G deaminase 46 | A3G conf 47 | UDG A3G counter inactive
CCOc1ccc(N)c(SSc2cc(OCC)ccc2N)c1	A3G deaminase 72.1 | A3G conf 96.1 | UDG A3G counter inactive
COc1ccc(NC(=O)C2CCN(S(=O)(=O)c3c(C)noc3C)CC2)cc1	none
Nc1n[nH]c(=S)n1-c1ccc(Cl)cc1	A3G deaminase 52 | A3G conf 63 | UDG A3G counter inactive
Cc1ccc(NC(=O)OCCCN2C(=O)CCC23CCC(C)CC3)cc1 (centres undefined)	none (no result: APOBEC3A inh, A3G deaminase, CendR NRP1 mod)
CS(=O)(=O)N(CC(O)Cn1c2ccccc2c2ccccc21)c1ccccc1 (centres undefined)	none

Screens deposited in PubChem BioAssay by several laboratories.
